Shown are actives, neighbours in structure and some others; about 3.6% of the full set was active somewhere.
ERb coact inh = blocks coactivator binding to human estrogen receptor beta; inhibition, % at 25.6 µM; Q92731; actives 1.3% (n = 86,000); TR-FRET ER-beta LBD / SRC1-Cy5 peptide binding; receptor agonist-loaded with 1 µM estradiol;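 active means compounds whose percent inhibition of the receptor-coactivator binding signal exceeds about 50% in the single-dose screen, limit read from the data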;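 further: 0% = receptor plus peptide wells without compound and 100% = peptide-only wells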
Candida biofilm = kills Candida albicans biofilms | inhibition, % at 6 µM | AID 834 | C. albicans biofilm + clotrimazole, Alamar Blue | actives 0.14% (n = 85,000);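 active means inhibition above 20%; inactive means inhibition below 20%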;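 further: preformed 24 hr biofilms exposed to compound for 48 hr; 0% = biofilm without compound and 100% = blank killed by clotrimazole plus chlorhexidine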
ERa SRC1 pot = enhances coactivator binding to human estrogen receptor alpha; coactivator binding (% of control), % at 25.6 µM; actives 1.3% (n = 86,000); AID 639; TR-FRET ERalpha-LBD/SRC-Cy5 coactivator binding, 2 h; 100 = basal binding, no effect; in the data active means activity above about 200%;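 further: binding measured in presence of low estradiol as agonist stimulus; 0% = peptide alone without receptor and 100% = receptor with peptide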
Target sequence (P03372 whole entry, looked up, the tested form may be a part): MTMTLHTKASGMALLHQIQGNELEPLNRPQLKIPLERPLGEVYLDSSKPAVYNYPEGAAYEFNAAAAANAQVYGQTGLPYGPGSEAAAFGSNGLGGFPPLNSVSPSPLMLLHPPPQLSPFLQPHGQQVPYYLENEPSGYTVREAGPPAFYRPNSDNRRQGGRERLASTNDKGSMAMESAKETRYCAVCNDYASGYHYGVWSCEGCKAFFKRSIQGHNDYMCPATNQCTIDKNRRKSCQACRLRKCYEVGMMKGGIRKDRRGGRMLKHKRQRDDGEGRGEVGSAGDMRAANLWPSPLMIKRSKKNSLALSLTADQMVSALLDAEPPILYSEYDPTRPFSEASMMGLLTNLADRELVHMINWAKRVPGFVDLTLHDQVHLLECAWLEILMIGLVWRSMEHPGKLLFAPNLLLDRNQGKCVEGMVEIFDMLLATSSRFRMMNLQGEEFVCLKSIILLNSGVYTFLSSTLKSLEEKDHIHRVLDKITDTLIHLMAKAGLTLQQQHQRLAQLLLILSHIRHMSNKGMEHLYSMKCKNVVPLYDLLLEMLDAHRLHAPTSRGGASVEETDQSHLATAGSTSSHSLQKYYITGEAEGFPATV
Smad3 FoxH1 inh = Smad3 (human) transcription factor binding inhibition; AID 630; inhibition, % at 25 µM; P84022; TR-FRET Smad3/Dy647-FoxH1 peptide binding, europium anti-His; actives 0.29% (n = 88,000);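 active means compounds that reduce the energy-transfer binding signal between the protein and its labelled peptide by more than half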;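 further: 0% = Smad3 plus labelled peptide maximal FRET and 100% = peptide-only background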
ERa coact inh = blocks coactivator binding to human estrogen receptor alpha. inhibition, % at 25.6 µM. actives 1.7% (n = 86,000). P03372. TR-FRET ER-alpha LBD / SRC-1 peptide, estradiol-bound; in the data active means inhibition above about 50%;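 further: 0% = receptor plus peptide control and 100% = peptide only without receptor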
An asterisk follows results filed as active; i = inactive; · = not tested or not shown; + = active, no number; [ ] = another dose, or the depositor's remark.

SMILES	ERb coact inh	Candida biofilm	ERa SRC1 pot	Smad3 FoxH1 inh	ERa coact inh
O=[N+]([O-])c1ccc(CS(=O)Cc2ccccc2)cc1 (centres undefined)	·	·	·	-4.2	·
CCCCc1ccc(-c2ccc(Br)cc2O)nc1	-4.9	-1.4	98.2	16.8	-3.6
CCCCc1ccc(-c2ccc(C)cc2O)nc1	37.0	-0.1	203.1*[fluorescence artefact?]	4.9	21.7
COc1ccc2cc3cc(C(=O)Nc4cc(OC)c(OC)c(OC)c4)oc3nc2c1	2.4	-1.6	143.6	25.0	0.5
COc1cccc2sc(Nc3nnc(-c4cccs4)o3)nc12	14.3	4.5	89.0	-5.1	15.7
COc1cccc2cc(-c3cn4ccc(C)cc4n3)c(=O)oc12	52.7*[fluorescence artefact?]	5.9	60.8	39.4	73.9*
Cc1nn(Cc2ccccc2Cl)c(C)c1C(=O)NCc1ccco1	79.0*	-4.9	106.4	4.0	3.4
COc1ccccc1-c1nn2c(-c3ccco3)nnc2s1	21.1	6.5	91.6	3.3	31.1
Cc1cc2cc(CNC(=O)Nc3cccc(Cl)c3)ccc2n1C	14.6	1.8	214.6*[fluorescence artefact?]	4.7	20.0
CCOc1ccc(C2NC(=O)NC(C)=C2C(=O)OC)cc1C (centres undefined)	-6.9	3.2	95.6	3.0	-11.9
Cc1ccccc1-n1nc2c(c1NC(=O)c1ccc(Br)o1)CSC2	41.7	5.8	207.2*[fluorescence artefact?]	-0.1	19.8
CCOC(=O)CSc1nn(C)c(=S)s1	20.5	10.1	33.1	-2.6	64.7*
Cn1c(Cn2c(=O)sc3ccccc32)nnc1SCC(=O)NC1CCCC1	0.2	8.8	121.2	5.4	6.2
O=C1OC2(c3ccc(O)cc3Oc3cc(O)ccc32)c2c1c(-c1ccccc1)c(-c1ccccc1)c(-c1ccccc1)c2-c1ccccc1	·	·	·	1.1	·
COC(=O)C1=CN(CC2CCCO2)C=C(C(=O)OC)C1c1cc(OC)c(OC)c(OC)c1 (centres undefined)	-7.6	8.2	99.5	-3.8	-8.8
COc1ccc(N=c2scc(-c3ccc(S(=O)(=O)N4CCOCC4)cc3)n2CCCO)cc1	-4.0	5.7	98.9	-15.7	-6.6
CCCc1cc2c(=O)c(-c3ccccn3)c(C)oc2cc1O	17.1	11.3	86.6	12.0	11.7
Cc1cccc(N2CCN(C(=O)c3cc4c(=O)n(C)c5ccccc5c4n3C)CC2)c1C	27.8	16.7	311.8*	-22.2	14.5
Clc1ccccc1-c1nnc2sc(-c3ccc(Br)o3)nn12	5.1	12.6	93.5	0.0	-2.5
COc1nc2ccccc2cc1-c1noc(-c2cccnc2)n1	15.6	-0.6	214.7*[fluorescence artefact?]	25.1	17.2
CCOC(=O)c1cc(=O)n2[nH]c(-c3ccc(C)cc3)cc2n1	5.5	4.6	98.5	3.5	6.8
CC(=O)Nc1ccc(OC(F)(F)C(F)C(F)(F)F)c(NC(C)=O)c1 (centres undefined)	4.6	3.3	112.4	5.8	4.0
CCc1nn2c(=O)cc(CSc3nc4sc5c(c4c(=O)n3C)CCCC5)nc2s1	52.6*[fluorescence artefact?]	7.5	85.0	-1.0	37.5
O=C(CSc1nnc(-c2ccccn2)n1Cc1ccco1)c1ccc(-c2ccccc2)cc1	37.7	2.2	227.7*[fluorescence artefact?]	-3.4	38.7
COC(=O)c1ccc(OC)c(CSc2nnc(-c3ccc(C)cc3)o2)c1	13.8	-2.9	455.4*[fluorescence artefact?]	-13.6	36.3
SMILES	ERb coact inh	Candida biofilm	ERa SRC1 pot	Smad3 FoxH1 inh	ERa coact inh
N#[N+]c1ccc(Nc2ccccc2)cc1	·	·	·	-1.4	·
C=CCn1c(-c2ccc(S(=O)(=O)N3CCOCC3)cc2)csc1=Nc1ccccc1	-25.4	3.1	214.8*	-2.8	-7.0
O=C(O)Cn1cnc2scc(-c3cccs3)c2c1=O	57.6*	9.2	63.8	-3.2	37.8
C=CCn1nnnc1SCC(=O)Nc1cccc(OC)c1	-0.3	7.8	107.5	6.5	2.9
COc1ccc2cc(C#N)c(SCC(=O)N3CCCC3)nc2c1	-5.8	4.5	95.3	4.5	-13.5
C/C(CC/C(C)=N/O)=N\O	·	·	·	15.6	·
O=C(Nc1ccc2c(c1)OCO2)OCc1ccccc1	-14.3	6.9	103.3	-3.7	-12.2
Cn1nc(-c2ccc(Cl)cc2)c2cc(C(=O)N3CCC(N4CCCCC4)CC3)sc21	-3.8	5.1	123.9	2.9	-0.2
CCOc1ccc(C(=O)Nc2cc(C)c3c(=O)oc4ccccc4c3n2)cc1	25.1	4.0	315.0*[fluorescence artefact?]	16.2	33.2
c1ccc(-n2ncc3c(NCC4CCCO4)ncnc32)cc1 (centres undefined)	-2.8	7.3	116.7	3.8	-5.3
Cc1ccc(S(=O)(=O)Cc2ccc(C(=O)NCc3ccc4c(c3)OCO4)o2)cc1	43.0	3.5	62.4	-2.6	50.9*
CCOc1ccc2nc(SCC#N)c(C#N)cc2c1	12.4	5.1	251.9*	11.1	12.4
COC(=O)CCC/C=C1/SCC(NC(=O)c2ccccc2)C1O (centres undefined)	2.8	4.9	212.8*	3.3	16.7
COc1ccc(-c2nnc3sc(-c4ccc(Br)o4)nn23)cc1OC	28.9	3.0	138.9	-71.1	61.6*
CC1(C)CC(=O)c2cnc(NCC3CCCO3)nc2C1 (centres undefined)	23.5	7.6	106.2	-2.4	55.0*
CCCCOC(=O)c1c(C)oc2ccc(NS(=O)(=O)c3ccc4c5c(cccc35)C(=O)N4)cc12	53.2*	8.8	54.4	14.7	44.9
Cc1ccc(-c2nc3cccnc3o2)cc1NC(=O)COc1ccc(Cl)cc1C	32.0	2.9	210.3*[fluorescence artefact?]	8.8	42.3
CC1CCCCC1NC(=O)CN1C(=O)CSc2cc(S(=O)(=O)N3CCCCCC3)ccc21 (centres undefined)	·	-1.6	·	·	·
CC(C)=CCC/C(C)=C/CCC(C)NCCN1CCNCC1 (centres undefined)	-4.6	2.0	200.7*[fluorescence artefact?]	-5.4	4.7
Oc1ccccc1C(Sc1nc2ccccc2s1)Sc1nc2ccccc2s1	·	·	·	78.0*	·
CCOC(=O)c1ccc2c(c1)nc(SC/C(O)=C(\C#N)c1nc3ccccc3[nH]1)n2CC	21.2	-0.6	113.9	-10.7	-2.9
COc1cc(C)c(C(C)C)cc1S(=O)(=O)NCCCn1ccnc1	-17.6	2.2	119.6	7.1	-7.4
CCOC(=O)c1ccc(NC(=O)CN(Cc2ccc(Cl)cc2)S(C)(=O)=O)cc1	2.4	5.7	106.4	7.2	-6.5
COC(=O)COc1ccc(S(=O)(=O)Nc2ccc3c(c2)OCO3)cc1	21.9	8.1	57.2	-4.8	66.5*
CCOC(=O)c1ccc(NC(=O)CSc2nnc(-c3cccs3)n2CC)cc1	-44.0	4.4	383.5*[fluorescence artefact?]	i	-92.1
C=CCn1c(SCC(=O)Nc2ccc(C(=O)OC(C)C)cc2)nnc1-c1cccs1	-18.4	4.4	825.2*[fluorescence artefact?]	-5.5	-67.7
NC1CCCCC1N=Cc1c(O)n(CCc2ccc(F)cc2)c(=O)[nH]c1=O (centres undefined)	35.4	6.0	45.5	6.4	71.8*[fluorescence artefact?]
COc1ccc(-c2cc3ccccc3n2CC(O)CN2CCN(CCO)CC2)cc1 (centres undefined)	-4.3	2.9	100.1	8.7	-0.5

Screening data: PubChem BioAssay, several laboratories
